Reference: PubChem BioAssay (NCATS)
Values joined by “and” are separate entries in the source; they are usually repeats but may differ in a detail not shown here. Equal entries are not always repeated. Results filed as inconclusive are left out. Active and inactive are the calls of the source. Unless noted, the call rests on the fitted dose curve; in most records, active means well fitted curve in either direction with a large enough effect (not every such curve was filed as active); inconclusive means small, poorly fitted or top-dose-only effect, or another doubt; inactive means flat fitted curve, though single readings scatter.

Columns and labels:
[1] = target: Cytochrome P450 1A2 (Homo sapiens) (UniProt P05177); assay: p450-cyp1a2 (AID 410; calls by dose curve; further: potency means the concentration at half of the fitted maximal effect;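 on activity change, negative = inhibition: -100% = full effect of reference inhibitor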)
Outline: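 Human CYP1A2 (20nM) demethylated Luciferin-ME at its Km (100uM) in 100mM KPO4. After 10 min compound preincubation, NADPH regeneration ran the reaction 60 min at room temperature. Luciferin was read by luminescence, normalized to 57 uM furafylline.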

[2] = target: Glucocorticoid receptor (Homo sapiens) (UniProt P04150); assay: GR-GFP Redistribution (AID 450;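 active means compounds whose dose series gives a full or clear partial fitted curve of increased nuclear translocation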; further: potency means the concentration at half of the fitted maximal effect); details: U2OS GR-GFP nuclear translocation, laser cytometry, 2 h
[3] = target: Glucocorticoid receptor (Homo sapiens) (UniProt P04150); assay: GR-EFC Redistribution (AID 451; calls by dose curve; further: potency means the concentration at half of the fitted maximal effect); details: CHO-K1 GR-EFC translocation, beta-gal luminescence, 2 h
Outline: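 CHO-K1 cells expressing nuclear EA and GR-ED fragments of b-gal; compounds titrated up to 46 uM final, 2 h at 37 C. GR nuclear translocation read as complemented b-gal luminescence after 1 h RT detection.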

[4] = target: Mitogen-activated protein kinase 10 (Mus musculus) (UniProt Q61831); assay: JNK3 AlphaScreen Assay (AID 530);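 further: kinase came from lysate of stimulated human HepG2 cells; signal reports phosphorylation of biotinylated GST-cJun 1-79 at Ser73 with 10 µM ATP; on the % scale 0 is the no-effect control and ±100 the full control effect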
Outline: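 qHTS format: compounds tested as titrations against IL-1beta/TNF-alpha-activated HepG2 lysate JNK3 with biotin-GST-cJun substrate and 10 uM ATP at room temperature. Loss of anti-phospho-cJun AlphaScreen signal indicates inhibition.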

[5] = target: 3',5'-cyclic-AMP phosphodiesterase 4B (Homo sapiens) (UniProt Q07343); assay: qHTS Assay for Inhibitors of PDE-IV (AID 607; active means well fitted activation curve with a large enough effect in the main read-out, with a control signal flat, not every such curve was filed as active; further: % of control where 0% means no effect)
Outline: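 Cell-based read-out of cAMP via a modified cyclic nucleotide-gated channel and membrane potential dye (535/590 nm) in HEK293 cells expressing PDE4 endogenously. Compounds tested up to 22.9 uM final; 100 uM RO 20-1724 reference.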

[6] = qHTS Assay for Lipid Storage Modulators (AID 1519; calls by dose curve); details: Drosophila S3 cells, BODIPY lipid droplet/cell ratio, laser cytometry, cells loaded with oleic acid
Outline: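 Cells seeded at 5,000 per well were treated with compounds over a concentration series and loaded with oleic acid (400 uM, as added). Lipid droplet fluorescence (488 nm excitation, 500-530 nm channel) was read by laser-scanning cytometry and normalized to 20 uM Triacsin C.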

[7] = target: Ubiquitin carboxyl-terminal hydrolase 1 (Homo sapiens) (UniProt O94782); assay: Inhibitors of USP1/UAF1: Pilot qHTS (AID 504865; active means well fitted curve in the direction sought with a large enough effect; an effect the other way counts as inactive or inconclusive;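 further: rhodamine fluorescence freed from ubiquitin-rhodamine substrate followed over time; top concentration of the series differs between compounds; on the % scale 0 is the no-effect control and ±100 the full control effect; nearly all actives have a fitted effect of over 35% in size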)
Outline: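 USP1/UAF1 complex (1nM) preincubated with compound 15 min at room temperature, then Ub-Rho substrate (150nM final) added. Fluorescence read kinetically at 480/540 nm, 6 reads every 60 seconds. Buffer: 50mM HEPES pH 7.8, 0.5mM EDTA, 0.1 mg/ml BSA, 1mM TCEP, 0.01% Tween-20.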

[8] = target: Luciferin 4-monooxygenase (Photinus pyralis) (UniProt P08659); assay: Biochemical firefly luciferase enzyme assay for NPC (AID 624030; active means well fitted curve in the direction sought with a large enough effect; an effect the other way counts as inactive or inconclusive;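 further: purified P. pyralis luciferase at 10 nM with luciferin and ATP substrate; 0% = DMSO and -100% = full luciferase inhibition by PTC124 control; nearly all actives have a fitted effect of over 70% in size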)
Outline: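 Purified P. pyralis luciferase at 10 nM in 50 mM Tris Acetate (final), luminescence read within 5 minutes of enzyme addition to compounds. Activity normalised to PTC124 versus DMSO; concentration-response curves classed by r2, magnitude and activity.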

[9] = qHTS profiling for inhibitors of Plasmodium falciparum proliferation (AID 504749; active means well fitted curve in the direction sought with a large enough effect; an effect the other way counts as inactive or inconclusive;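 further: 0% = DMSO vehicle and full inhibition = artemisinin control; nearly all actives have a fitted effect of over 60% in size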); details: P. falciparum in erythrocytes, SYBR Green DNA, 72 h, at 28.7 µM (top of the series)
Outline: (§1)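 Readout was DNA-dye fluorescence from lysed cultures, ex 485/em 535 nm. Parasitized red cells had grown 72 h with compound; data scaled between 0.29 uM artemisinin and DMSO wells and corrected using vehicle-only plates.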

ATS189 = assay: as above; details: P. falciparum in erythrocytes, SYBR Green DNA, 72 h; series mostly up to 12.8 µM
Outline: as §1

CP201 = assay: as above; details: P. falciparum in erythrocytes, SYBR Green DNA, 72 h; series mostly up to 12.8 µM
Outline: as §1

CP291 = assay: as above; details: P. falciparum in erythrocytes, SYBR Green DNA, 72 h; series mostly up to 12.8 µM
Outline: as §1

DFO2036 = assay: as above; details: P. falciparum in erythrocytes, SYBR Green DNA, 72 h; series mostly up to 12.8 µM
Outline: as §1

PC49 = assay: as above; details: P. falciparum in erythrocytes, SYBR Green DNA, 72 h; series mostly up to 12.8 µM
Outline: as §1

TAB113 = assay: as above; details: P. falciparum in erythrocytes, SYBR Green DNA, 72 h; series mostly up to 12.8 µM
Outline: as §1

[10] = AP1 Signaling Pathway (AID 357); details: ME-180 AP-1-bla reporter, EGF-induced, beta-lactamase ratio, 5 h; at 7.69 µM (top of the series) unless noted; further: on the % scale 0 is the no-effect control and ±100 the full control effect
Outline: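 ME-180 cells with beta-lactamase reporter under AP-1 response element, stimulated with EC50 EGF; compounds tested in titration series, 5 h at 37 °C. CCF4 substrate added 2.5 h at room temperature; 460/530 nm emission ratio gave %activity and AC50.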

[11] = Stat Signaling Pathway (AID 446); details: ME-180 SIE beta-lactamase reporter, IL-6 stimulated, 5 h;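 further: ME-180 cervical cancer cells given 40 pM IL-6 alongside compound; SIE-controlled beta-lactamase reporter measured as 460/530 nm FRET emission ratio; on the % scale 0 is the no-effect control and ±100 the full control effect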
Outline: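 Reporter line: ME-180 cervical carcinoma, SIE-beta-lactamase. Treatment: compound with 40 pM IL-6, 5 hrs, 37 C, in low-serum OPTI-MEM with 10 mM HEPES pH 7.3. Detection: 460/530 nm fluorescence.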

[12] = target: Lysosomal acid glucosylceramidase (Homo sapiens) (UniProt P04062); assay: Glucocerebrosidase-p2 (AID 348; in the data active means potency below about 10 µM; further: potency means the concentration at half of the fitted maximal effect); details: purified GBA, blue fluorogenic substrate, 40 min
Outline: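 Compounds titrated from 0.6 nM upwards against 0.2 nM enzyme in pH 5.9 citric acid/KH2PO4, taurocholate, tween-20; blue fluorogenic substrate 80 uM, 40 min room temperature, stopped and read Ex 365/Em 440 for AC50.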

[13] = NFAT Signaling Pathway (AID 444); details: Jurkat NFAT-bla M1, carbachol, beta-lactamase ratio, 5 h; at 7.69 µM (top of the series) unless noted;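 further: carbachol stimulus at about its EC50 of 1 µM final; on the % scale 0 is the no-effect control and ±100 the full control effect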
Outline: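 Jurkat cells with NFAT-driven β-lactamase reporter and co-expressed M1 receptor, stimulated with carbachol (final 1 uM, ~EC50), compound titration, 5 h at 37 °C. CCF4 loaded 1 h at RT; 460/530 nm ratio gave %activity and AC50.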

[14] = target: Cytochrome P450 3A4 (Homo sapiens) (UniProt P08684); assay: qHTS Assay for Activators of Cytochrome P450 3A4 (AID 885; active means well fitted curve in the direction sought with a large enough effect; an effect the other way counts as inactive or inconclusive; further: nearly all actives have a fitted effect of over 65% in size)
Outline: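 Signal was normalized against complete inhibition by 57 uM ketoconazole. The reaction used 20nM CYP3A4 with 25uM Luciferin-PPXE, 10-min compound preincubation and a 60-min NADPH-supported step at RT.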

[15] = measured here: cell count channel max response
[16] = measured here: lipid channel max response
[17] = at 7.69 µM (top of the series) unless noted

Sequence of Cytochrome P450 1A2 (Homo sapiens) (P05177 whole entry, looked up): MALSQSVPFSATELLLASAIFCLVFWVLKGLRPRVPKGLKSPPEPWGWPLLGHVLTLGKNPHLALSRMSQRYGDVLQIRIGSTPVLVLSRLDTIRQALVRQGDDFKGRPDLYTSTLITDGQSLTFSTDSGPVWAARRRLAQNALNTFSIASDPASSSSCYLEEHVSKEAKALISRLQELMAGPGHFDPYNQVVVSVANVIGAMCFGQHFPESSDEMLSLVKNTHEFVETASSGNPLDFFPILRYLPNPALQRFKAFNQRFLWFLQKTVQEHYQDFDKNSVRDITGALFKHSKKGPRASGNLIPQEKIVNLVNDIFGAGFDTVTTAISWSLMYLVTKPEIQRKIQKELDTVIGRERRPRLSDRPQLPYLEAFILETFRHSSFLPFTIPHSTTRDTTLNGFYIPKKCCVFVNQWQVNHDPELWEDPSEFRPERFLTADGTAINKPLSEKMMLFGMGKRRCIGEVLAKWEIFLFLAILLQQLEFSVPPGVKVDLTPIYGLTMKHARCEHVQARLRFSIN
Sequence of 3',5'-cyclic-AMP phosphodiesterase 4B (Homo sapiens) (Q07343 whole entry, looked up): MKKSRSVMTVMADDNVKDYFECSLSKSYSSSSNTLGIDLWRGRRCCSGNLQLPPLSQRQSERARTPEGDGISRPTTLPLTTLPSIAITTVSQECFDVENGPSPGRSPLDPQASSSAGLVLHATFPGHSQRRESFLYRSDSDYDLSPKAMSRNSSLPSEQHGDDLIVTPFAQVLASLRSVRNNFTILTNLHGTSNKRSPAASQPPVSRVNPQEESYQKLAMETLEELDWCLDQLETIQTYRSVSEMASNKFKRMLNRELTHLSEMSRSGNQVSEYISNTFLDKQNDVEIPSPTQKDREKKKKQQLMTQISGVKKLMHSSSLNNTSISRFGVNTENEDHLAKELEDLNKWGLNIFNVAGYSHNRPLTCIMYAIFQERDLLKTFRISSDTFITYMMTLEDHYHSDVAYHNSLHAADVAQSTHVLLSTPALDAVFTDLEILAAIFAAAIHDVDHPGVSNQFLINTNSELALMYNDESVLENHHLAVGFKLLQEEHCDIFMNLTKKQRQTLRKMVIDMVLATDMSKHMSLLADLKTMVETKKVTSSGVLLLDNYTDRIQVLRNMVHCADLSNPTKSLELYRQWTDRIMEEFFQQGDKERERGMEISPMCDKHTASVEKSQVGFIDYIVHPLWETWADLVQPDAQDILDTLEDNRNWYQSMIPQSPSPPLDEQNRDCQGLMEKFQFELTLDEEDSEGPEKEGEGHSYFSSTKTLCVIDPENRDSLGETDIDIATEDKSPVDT
Sequence of Glucocorticoid receptor (Homo sapiens) (P04150 whole entry, looked up, the tested form may be a part): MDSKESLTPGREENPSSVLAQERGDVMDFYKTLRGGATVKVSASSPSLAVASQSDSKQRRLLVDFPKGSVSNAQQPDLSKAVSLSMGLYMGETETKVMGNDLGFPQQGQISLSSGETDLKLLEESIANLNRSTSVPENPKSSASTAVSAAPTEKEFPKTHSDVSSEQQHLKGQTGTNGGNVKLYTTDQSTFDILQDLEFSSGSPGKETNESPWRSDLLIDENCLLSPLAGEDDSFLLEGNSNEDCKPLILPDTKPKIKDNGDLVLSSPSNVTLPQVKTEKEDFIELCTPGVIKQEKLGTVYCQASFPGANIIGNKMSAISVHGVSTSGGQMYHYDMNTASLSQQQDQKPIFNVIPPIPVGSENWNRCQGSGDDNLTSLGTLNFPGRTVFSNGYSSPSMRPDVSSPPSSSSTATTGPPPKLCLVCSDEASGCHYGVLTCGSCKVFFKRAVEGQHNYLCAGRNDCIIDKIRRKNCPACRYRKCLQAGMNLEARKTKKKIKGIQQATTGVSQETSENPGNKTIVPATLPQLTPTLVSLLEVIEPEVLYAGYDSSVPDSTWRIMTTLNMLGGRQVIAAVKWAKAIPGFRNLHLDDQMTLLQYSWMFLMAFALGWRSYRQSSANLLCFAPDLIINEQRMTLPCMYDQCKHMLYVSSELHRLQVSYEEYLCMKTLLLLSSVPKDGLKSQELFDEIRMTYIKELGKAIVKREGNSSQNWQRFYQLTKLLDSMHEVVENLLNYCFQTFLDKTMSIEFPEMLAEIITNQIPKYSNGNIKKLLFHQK
Sequence of Ubiquitin carboxyl-terminal hydrolase 1 (Homo sapiens) (O94782 whole entry, looked up): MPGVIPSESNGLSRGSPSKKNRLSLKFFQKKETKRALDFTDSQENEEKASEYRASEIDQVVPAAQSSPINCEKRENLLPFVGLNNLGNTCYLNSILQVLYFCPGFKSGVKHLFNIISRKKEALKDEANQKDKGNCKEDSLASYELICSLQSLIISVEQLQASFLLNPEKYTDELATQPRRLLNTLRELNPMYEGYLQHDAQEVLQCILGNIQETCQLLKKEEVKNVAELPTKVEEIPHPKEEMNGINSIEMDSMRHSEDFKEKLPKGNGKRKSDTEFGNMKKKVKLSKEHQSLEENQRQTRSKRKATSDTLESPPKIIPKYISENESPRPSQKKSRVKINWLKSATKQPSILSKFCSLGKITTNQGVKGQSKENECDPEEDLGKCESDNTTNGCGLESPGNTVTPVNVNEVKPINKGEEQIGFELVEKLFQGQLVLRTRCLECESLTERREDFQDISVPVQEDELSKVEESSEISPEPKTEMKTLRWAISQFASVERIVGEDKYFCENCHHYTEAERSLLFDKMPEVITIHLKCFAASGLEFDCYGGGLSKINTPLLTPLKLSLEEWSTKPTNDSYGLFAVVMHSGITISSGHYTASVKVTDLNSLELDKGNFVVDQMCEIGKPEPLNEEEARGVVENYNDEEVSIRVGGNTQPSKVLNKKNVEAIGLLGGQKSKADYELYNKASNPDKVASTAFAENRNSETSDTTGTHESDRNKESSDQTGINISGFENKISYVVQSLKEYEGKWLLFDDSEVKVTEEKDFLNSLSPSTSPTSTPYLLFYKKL
Sequence of Lysosomal acid glucosylceramidase (Homo sapiens) (P04062 whole entry, looked up): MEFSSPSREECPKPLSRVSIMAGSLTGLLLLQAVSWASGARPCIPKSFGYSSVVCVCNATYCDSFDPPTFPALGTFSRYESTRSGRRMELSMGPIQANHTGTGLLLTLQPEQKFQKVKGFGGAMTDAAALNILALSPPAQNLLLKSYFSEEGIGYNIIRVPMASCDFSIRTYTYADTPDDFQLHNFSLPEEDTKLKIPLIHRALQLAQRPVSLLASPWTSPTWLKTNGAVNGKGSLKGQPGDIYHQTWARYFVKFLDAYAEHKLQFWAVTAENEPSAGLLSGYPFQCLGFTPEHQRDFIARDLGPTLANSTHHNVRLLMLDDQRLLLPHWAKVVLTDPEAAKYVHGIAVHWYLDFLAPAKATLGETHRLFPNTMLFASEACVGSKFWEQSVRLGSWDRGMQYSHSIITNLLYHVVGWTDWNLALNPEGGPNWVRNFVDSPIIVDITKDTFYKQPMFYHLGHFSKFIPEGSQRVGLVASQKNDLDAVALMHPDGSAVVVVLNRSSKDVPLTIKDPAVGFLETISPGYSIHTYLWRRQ
Sequence of Cytochrome P450 3A4 (Homo sapiens) (P08684 whole entry, looked up): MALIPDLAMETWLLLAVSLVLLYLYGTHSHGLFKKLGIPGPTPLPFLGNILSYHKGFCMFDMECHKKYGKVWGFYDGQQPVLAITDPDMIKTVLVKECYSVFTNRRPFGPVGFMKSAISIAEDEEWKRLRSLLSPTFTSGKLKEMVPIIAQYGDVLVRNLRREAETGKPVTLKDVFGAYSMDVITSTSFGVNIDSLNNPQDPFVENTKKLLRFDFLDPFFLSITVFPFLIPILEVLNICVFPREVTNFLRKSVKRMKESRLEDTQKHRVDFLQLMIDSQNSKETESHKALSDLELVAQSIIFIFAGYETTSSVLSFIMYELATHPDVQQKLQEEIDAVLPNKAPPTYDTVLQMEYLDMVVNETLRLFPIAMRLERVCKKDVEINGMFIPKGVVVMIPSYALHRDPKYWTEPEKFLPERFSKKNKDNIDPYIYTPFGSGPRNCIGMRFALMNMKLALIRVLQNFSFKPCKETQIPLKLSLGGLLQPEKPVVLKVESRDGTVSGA
Sequence of Luciferin 4-monooxygenase (Photinus pyralis) (P08659 whole entry, looked up): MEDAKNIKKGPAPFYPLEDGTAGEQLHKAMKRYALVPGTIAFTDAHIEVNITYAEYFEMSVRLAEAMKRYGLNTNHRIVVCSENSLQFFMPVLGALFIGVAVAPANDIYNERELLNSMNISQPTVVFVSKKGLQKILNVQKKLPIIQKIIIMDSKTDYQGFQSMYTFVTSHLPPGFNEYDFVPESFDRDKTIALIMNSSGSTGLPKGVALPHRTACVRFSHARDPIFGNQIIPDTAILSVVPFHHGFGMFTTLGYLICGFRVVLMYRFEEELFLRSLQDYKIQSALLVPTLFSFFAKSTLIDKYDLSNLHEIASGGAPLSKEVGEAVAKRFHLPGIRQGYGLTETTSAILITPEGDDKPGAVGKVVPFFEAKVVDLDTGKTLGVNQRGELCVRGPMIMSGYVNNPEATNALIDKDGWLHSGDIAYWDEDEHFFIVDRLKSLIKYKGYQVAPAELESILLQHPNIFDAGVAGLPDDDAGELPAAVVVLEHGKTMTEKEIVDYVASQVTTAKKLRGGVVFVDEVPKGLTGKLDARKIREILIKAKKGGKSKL

CC1(C)Oc2ccc(C#N)cc2[C@H](N2CCCC2=O)[C@H]1O
6.51% and -0.942%: max response [6, 16]
5.79% and -0.997%: max response [6, 15]
active: Potency [1] 10 µM
inactive: Potency [2] > 46 µM | Potency [3] > 46 µM | Potency [4] | Potency [5] | activity change, negative = inhibition ([6]; at 57.5 µM (top of the series)) 0.0468% and 5.32% | Potency [7] | outcome [8] | activity, negative = inhibition ([9]; parasite line A) 10.2% | activity, negative = inhibition ([9]; parasite line B) 9.46% | Potency (ATS189) | Potency (CP201) | Potency (CP291) | Potency (DFO2036) | Potency (PC49) | Potency (TAB113)

CC(CCC(=O)O)C1CCC2C3C(O)C[C@@H]4CC(O)CC[C@@]4(C)C3CC[C@@]12C (stereo partly drawn)
15% and 25.1%: max response [6, 16]
13% and 15.4%: max response [6, 15]
inactive: activity change, negative = inhibition ([6]; at 57.5 µM (top of the series)) 1.17% and 5.02% | Potency [7]

Cc1ccccc1[C@@H](OCCN(C)C)c1ccccc1
1.49%: max response [6, 16]
inactive: activity change, negative = inhibition [10] 26.9% [at 17.2 µM] | Potency [1] | activity, negative = inhibition ([11]; at 17.2 µM (top of the series)) 5.39% | activity, negative = inhibition ([11]; at 38 µM (top of the series)) 20.8% | Potency [2] > 46 µM and > 20.6 µM | Potency [3] > 46 µM and > 20.6 µM | Potency [4] | Potency [5] | activity change, negative = inhibition ([6]; at 25.7 µM (top of the series)) -1.18%
0.329%: max response [6, 15]

Cn1c(=O)c(-c2cc(F)cc(F)c2)nc2cnc(Nc3ccccc3)nc21
inactive: Potency [12] > 11.4 µM | activity change, negative = inhibition [10] -3.31% | activity change, negative = inhibition [13] 6.94% | activity, negative = inhibition [11, 17] 4.13% | Potency [2] > 9.22 µM | Potency [3] > 46 µM | Potency [4] | Potency [5] | Potency [7]

N#CCCn1c(=O)cnc2cnc(OCc3ccccc3)nc21
inactive: Potency [12] > 11.4 µM | activity change, negative = inhibition [10] -4.07% | activity change, negative = inhibition [13] 0.323% | activity, negative = inhibition [11, 17] -5.03% | Potency [2] > 9.22 µM | Potency [3] > 46 µM | Potency [4] | Potency [5]
active: Potency [1] 12.6 µM

Cc1cccc(CNc2ncncc2-c2ccccc2Cl)c1
active: Potency [1] 3.16 µM
inactive: Potency [12] > 11.4 µM | activity change, negative = inhibition [10] -12.3% | activity, negative = inhibition [11, 17] -14.1% | Potency [2] > 46 µM | Potency [3] > 46 µM | Potency [4] | Potency [14] | Potency [7]

COc1ncc2nc(-c3ccc(Cl)cc3)c(=O)n(-c3ccccc3)c2n1
inactive: Potency [12] > 11.4 µM | activity change, negative = inhibition [10] -12.8% | activity change, negative = inhibition [13] -0.099% | activity, negative = inhibition [11, 17] 0.109% | Potency [2] > 9.22 µM | Potency [3] > 46 µM | Potency [4] | Potency [5]
active: Potency [1] 1.58 µM

COc1ccc(-c2nc3cnc(OC)nc3n(-c3ccccc3)c2=O)cc1
inactive: Potency [12] > 11.4 µM | activity change, negative = inhibition [10] -6.09% | activity change, negative = inhibition [13] 10.5% | activity, negative = inhibition [11, 17] -1.78% | Potency [2] > 9.22 µM | Potency [3] > 46 µM | Potency [4] | Potency [5] | Potency [7]

COc1ccccc1CCn1c(=O)c(-c2cn(C)c3ccccc23)nc2cncnc21
active: Potency [1] 1.26 µM
inactive: Potency [12] > 11.4 µM | activity change, negative = inhibition [13] 19% | Potency [2] > 9.22 µM | Potency [3] > 46 µM | Potency [5] | Potency [14] | Potency [7]

NC(=NCc1ccc(Cl)c(Cl)c1)NC(=O)c1nc(Cl)c(N)nc1N
inactive: activity change, negative = inhibition [10] -11.5% [at 38 µM] | Potency [2] > 46 µM | Potency [3] > 46 µM | Potency [14]
active: Potency [1] 10 µM

COC(=O)N1CCC2(CCN(C(=O)Nc3cccc(F)c3)CC2)CC1
active: Potency [1] 12.6 µM
inactive: activity change, negative = inhibition [10] -21.3% | activity change, negative = inhibition [13] -11.6% | activity, negative = inhibition [11, 17] 22.8% | Potency [3] > 46 µM | Potency [4] | Potency [5]
